Laboratory results: PubChem BioAssay (NCATS)
Inconclusive results are not listed. A call without a number means that no potency is given here. The source made the active and inactive calls. Calls come from the whole dose curve; as a rule, active = well fitted inhibition curve with a large enough effect; inconclusive = small, poorly fitted or top-dose-only effect; inactive = flat fitted curve, though single readings scatter.

Columns and labels:
Experiment in all cases: qHTS profiling for inhibitors of Plasmodium falciparum proliferation (AID 504749); note: nearly all actives have a fitted effect of over 60% in size
Settings in all cases: P. falciparum in erythrocytes, SYBR Green DNA, 72 h; series mostly up to 28.7 µM
CP286 = system: CP286
In short: (§1)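 Quantitative HTS: compounds pinned into medium, infected erythrocytes added (0.3% parasitemia, 2.5% hematocrit), 72 h culture at 37 C under 5% CO2. Saponin/Triton lysis with SYBR Green I, overnight RT, then fluorescence read.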

CP291 = system: CP291
In short: as §1

CP297 = system: CP297
In short: as §1

CP305 = system: CP305
In short: as §1

CP315 = system: CP315
In short: as §1

CP325 = system: CP325
In short: as §1

CP329 = system: CP329
In short: as §1

CP335 = system: CP335
In short: as §1

DFO2036 = system: DFO2036
In short: as §1

DIV14 = system: DIV14
In short: as §1

DIV17 = system: DIV17
In short: as §1

DIV30 = system: DIV30
In short: as §1

Dd2 = system: Dd2
In short: as §1

ECU = system: ECU
In short: as §1

FAB9 = system: FAB9
In short: as §1

GB4 = system: GB4
In short: as §1

HB3 = system: HB3
In short: as §1

ICS = system: ICS
In short: as §1

JCK = system: JCK
In short: as §1

N140 = system: N140
In short: as §1
Potency is the fitted concentration of half-maximal effect.

Row | Structure (SMILES) | Potency (CP286) | Potency (CP291) | Potency (CP297) | Potency (CP305) | Potency (CP315) | Potency (CP325) | Potency (CP329) | Potency (CP335) | Potency (DFO2036) | Potency (DIV14) | Potency (DIV17) | Potency (DIV30) | Potency (Dd2) | Potency (ECU) | Potency (FAB9) | Potency (GB4) | Potency (HB3) | Potency (ICS) | Potency (JCK) | Potency (N140)
1 | CCCCN=C(N)N=C(N)N | inactive | inactive | inactive | inactive | inactive | inactive | inactive | inactive | inactive | inactive | inactive | inactive | inactive | inactive | inactive | inactive | inactive | inactive | inactive | inactive
2 | COc1ccc(/C=N/NC(=O)c2ccncc2)cc1OC | inactive | inactive | inactive | inactive | inactive | inactive | inactive | inactive | inactive | inactive | inactive | inactive | inactive | inactive | inactive | inactive | inactive | inactive | inactive | inactive
3 | CC(C)Cn1cnc2c1c(=O)n(C)c(=O)n2C | inactive | inactive | inactive | inactive | inactive | inactive | inactive | inactive | inactive | inactive | inactive | inactive | inactive | inactive | inactive | inactive | inactive | inactive | inactive | inactive
4 | Cc1cccc(C)c1NC(=O)CN1CCCC1 | inactive | inactive | inactive | inactive | inactive | inactive | inactive | inactive | inactive | inactive | inactive | inactive | inactive | inactive | inactive | inactive | inactive | inactive | inactive | inactive
5 | Cc1nc(-c2ccc(Cl)cc2)oc1COC(C)(C)C(=O)O | inactive | inactive | inactive | inactive | inactive | inactive | inactive | inactive | inactive | inactive | inactive | inactive | inactive | inactive | inactive | inactive | inactive | inactive | inactive | inactive
6 | O[C@@H](c1cc(C(F)(F)F)nc2c(C(F)(F)F)cccc12)[C@H]1CCCCN1 | 112 nM (active) | 151 nM (active) | 107 nM (active) | 213 nM (active) | 169 nM (active) | 135 nM (active) | 269 nM (active) | 107 nM (active) | 35.5 nM (active) | 33.8 nM (active) | 33.8 nM (active) | 33.8 nM (active) | 28.2 nM (active) | 12.6 nM (active) | 70.8 nM (active) | 26.9 nM (active) | 56.2 nM (active) | 8.9 nM (active) | 17800 nM (active) | 10 nM (active)
7 | CCN1/C(=C/C=C/c2sc3ccccc3[n+]2CC)Sc2ccccc21 | 50.1 nM (active) | 379 nM (active) | 849 nM (active) | 190 nM (active) | 757 nM (active) | 601 nM (active) | 426 nM (active) | 107 nM (active) | 100 nM (active) | 478 nM (active) | 478 nM (active) | 675 nM (active) | 112 nM (active) | 224 nM (active) | 282 nM (active) | 301 nM (active) | 251 nM (active) | 100 nM (active) | 398 nM (active) | 251 nM (active)
8 | COc1cc(C(=S)N2CCOCC2)ccc1O | inactive | inactive | inactive | inactive | inactive | inactive | inactive | inactive | inactive | inactive | inactive | inactive | inactive | inactive | inactive | inactive | inactive | inactive | inactive | inactive
9 | O=C(O)Cc1csc(-c2ccc(Cl)cc2)n1 | inactive | inactive | inactive | inactive | inactive | inactive | inactive | inactive | inactive | inactive | inactive | inactive | inactive | inactive | inactive | inactive | inactive | inactive | inactive | inactive
10 | CC(=O)Oc1ccc(C)cc1 | inactive | inactive | inactive | inactive | inactive | inactive | inactive | inactive | inactive | inactive | inactive | inactive | inactive | inactive | inactive | inactive | inactive | inactive | inactive | inactive
11 | OC1C(O)C(O)C(O)C(O)C1O (stereo not given) | inactive | inactive | inactive | inactive | inactive | inactive | inactive | inactive | inactive | inactive | inactive | inactive | inactive | inactive | inactive | inactive | inactive | inactive | inactive | inactive
12 | Cc1ccccc1OCC(O)CO (stereo not given) | inactive | inactive | inactive | inactive | inactive | inactive | inactive | inactive | inactive | inactive | inactive | inactive | inactive | inactive | inactive | inactive | inactive | inactive | inactive | inactive
13 | Nc1ccc(S(=O)(=O)NCc2ccccc2)cc1 | inactive | inactive | inactive | inactive | inactive | inactive | inactive | inactive | inactive | inactive | inactive | inactive | inactive | inactive | inactive | inactive | inactive | inactive | inactive | inactive
14 | COc1cc(C(=O)N2CCCCCCC2)cc(OC)c1OC | inactive | inactive | inactive | inactive | inactive | inactive | inactive | inactive | inactive | inactive | inactive | inactive | inactive | inactive | inactive | inactive | inactive | inactive | inactive | inactive
15 | NCCNC(=O)c1ccc(Cl)cn1 | inactive | inactive | inactive | inactive | inactive | inactive | inactive | inactive | inactive | inactive | inactive | inactive | inactive | inactive | inactive | inactive | inactive | inactive | inactive | inactive
16 | NS(=O)(=O)c1ccc(Cl)c(S(N)(=O)=O)c1 | inactive | inactive | inactive | inactive | inactive | inactive | inactive | inactive | inactive | inactive | inactive | inactive | inactive | inactive | inactive | inactive | inactive | inactive | inactive | inactive
17 | O=C(O)CCNC(=O)c1ccccc1 | inactive | inactive | inactive | inactive | inactive | inactive | inactive | inactive | inactive | inactive | inactive | inactive | inactive | inactive | inactive | inactive | inactive | inactive | inactive | inactive
18 | COc1ccc(-c2cc(C(F)F)nn2-c2ccc(S(N)(=O)=O)cc2)cc1F | inactive | inactive | inactive | inactive | inactive | inactive | inactive | inactive | inactive | inactive | inactive | inactive | inactive | inactive | inactive | inactive | inactive | inactive | inactive | inactive
19 | CC[C@H](c1ccc(O)cc1)[C@@H](CC)c1ccc(O)cc1 | inactive | inactive | inactive | inactive | inactive | inactive | inactive | inactive | inactive | inactive | inactive | inactive | inactive | inactive | inactive | inactive | inactive | inactive | inactive | inactive
20 | CCCN(CCC)S(=O)(=O)c1ccc(C(=O)O)cc1 | inactive | inactive | inactive | inactive | inactive | inactive | inactive | inactive | inactive | inactive | inactive | inactive | inactive | inactive | inactive | inactive | inactive | inactive | inactive | inactive
21 | COP(=O)(OC)OC(c1ccc(Cl)cc1)P(=O)(OC)OC (stereo not given) | inactive | inactive | inactive | inactive | inactive | inactive | inactive | inactive | inactive | inactive | inactive | inactive | inactive | inactive | inactive | inactive | inactive | inactive | inactive | inactive
22 | CCCCCCCC/C=C\CCCCCCCCN | inactive | inactive | inactive | inactive | inactive | inactive | inactive | inactive | inactive | inactive | inactive | inactive | inactive | inactive | inactive | inactive | inactive | inactive | inactive | inactive
23 | Nc1nc(-c2ccccc2)c(Br)c(=O)[nH]1 | inactive | inactive | inactive | inactive | inactive | inactive | inactive | inactive | inactive | inactive | inactive | inactive | inactive | inactive | inactive | inactive | inactive | inactive | inactive | inactive
24 | OCc1ccccn1 | inactive | inactive | inactive | inactive | inactive | inactive | inactive | inactive | inactive | inactive | inactive | inactive | inactive | inactive | inactive | inactive | inactive | inactive | inactive | inactive
25 | Cc1cc(NS(=O)(=O)c2ccc(N)cc2)nc(C)n1 | inactive | inactive | inactive | inactive | inactive | inactive | inactive | inactive | inactive | inactive | inactive | inactive | inactive | inactive | inactive | inactive | inactive | inactive | inactive | inactive
26 | CCCCNC(=O)NS(=O)(=O)c1ccc(N)cc1 | inactive | inactive | inactive | inactive | inactive | inactive | inactive | inactive | inactive | inactive | inactive | inactive | inactive | inactive | inactive | inactive | inactive | inactive | inactive | inactive
27 | COc1cc(C(=O)NCc2ccc(OCCN(C)C)cc2)cc(OC)c1OC | inactive | inactive | inactive | inactive | inactive | inactive | inactive | inactive | inactive | inactive | inactive | inactive | inactive | inactive | inactive | inactive | inactive | inactive | inactive | inactive
28 | CCC1Nc2cc(Cl)c(S(N)(=O)=O)cc2S(=O)(=O)N1 (stereo not given) | inactive | inactive | inactive | inactive | inactive | inactive | inactive | inactive | inactive | inactive | inactive | inactive | inactive | inactive | inactive | inactive | inactive | inactive | inactive | inactive
